Measured values: the supplement of paper PMC11732987, “Enantioselective OTUD7B fragment discovery through chemoproteomics screening and high-throughput optimisation” (Communications Chemistry, 2025)

Tests used:
Assay in all cases: log2 ratio of Biotin-Ahx-Ub-VS probe labelling (fragment/DMSO); higher = less target engagement (more negative = stronger competition), active = hit call of the paper (q ≤ 0.05, log2 ratio ≤ -1)
Settings in all cases: compound concentration: 200 uM; treatment time: 3 h
USP19 = target: T1, USP19 (UniProt O94966)
T1 sequence (whole entry): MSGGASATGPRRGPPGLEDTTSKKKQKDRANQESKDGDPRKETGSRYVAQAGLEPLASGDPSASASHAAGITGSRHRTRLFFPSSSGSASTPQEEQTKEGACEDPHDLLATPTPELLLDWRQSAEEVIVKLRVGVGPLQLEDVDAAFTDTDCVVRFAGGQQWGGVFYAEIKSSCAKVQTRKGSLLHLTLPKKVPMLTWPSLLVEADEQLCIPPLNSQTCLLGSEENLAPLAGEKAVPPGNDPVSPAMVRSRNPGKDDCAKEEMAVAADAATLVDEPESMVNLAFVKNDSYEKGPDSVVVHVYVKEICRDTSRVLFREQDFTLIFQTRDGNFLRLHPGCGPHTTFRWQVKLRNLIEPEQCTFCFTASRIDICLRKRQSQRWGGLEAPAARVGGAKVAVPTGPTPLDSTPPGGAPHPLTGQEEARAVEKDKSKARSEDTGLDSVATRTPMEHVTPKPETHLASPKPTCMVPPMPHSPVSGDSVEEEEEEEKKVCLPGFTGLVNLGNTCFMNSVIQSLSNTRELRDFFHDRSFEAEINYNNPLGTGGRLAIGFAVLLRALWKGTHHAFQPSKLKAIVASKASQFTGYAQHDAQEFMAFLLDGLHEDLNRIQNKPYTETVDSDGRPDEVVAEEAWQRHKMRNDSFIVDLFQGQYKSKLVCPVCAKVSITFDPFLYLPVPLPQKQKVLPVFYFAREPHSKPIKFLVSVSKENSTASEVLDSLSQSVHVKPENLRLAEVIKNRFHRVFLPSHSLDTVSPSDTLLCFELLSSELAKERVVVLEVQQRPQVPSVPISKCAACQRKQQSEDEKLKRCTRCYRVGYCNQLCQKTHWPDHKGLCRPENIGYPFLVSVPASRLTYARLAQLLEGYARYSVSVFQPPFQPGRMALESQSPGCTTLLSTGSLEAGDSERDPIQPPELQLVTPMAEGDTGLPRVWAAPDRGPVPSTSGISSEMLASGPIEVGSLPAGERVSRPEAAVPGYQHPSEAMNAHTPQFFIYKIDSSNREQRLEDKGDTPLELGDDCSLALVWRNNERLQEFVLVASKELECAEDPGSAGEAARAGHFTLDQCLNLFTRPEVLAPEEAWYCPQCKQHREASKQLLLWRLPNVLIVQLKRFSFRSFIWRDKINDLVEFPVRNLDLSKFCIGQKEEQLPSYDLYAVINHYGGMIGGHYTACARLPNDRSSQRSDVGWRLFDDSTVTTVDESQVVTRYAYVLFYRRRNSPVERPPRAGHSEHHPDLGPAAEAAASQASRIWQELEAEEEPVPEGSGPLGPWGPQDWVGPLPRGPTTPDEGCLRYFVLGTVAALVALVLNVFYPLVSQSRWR
Outline: (§1)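 Each value is an average log2 ratio of fragment to vehicle, tested by unpaired t-test. The underlying Spectronaut label-free quantities were global-median-normalised, and only proteins with ≥2 unique peptides were included. Triplicate HEK293T lysate samples (495 µg) were exposed to fragment at 200 µM or vehicle for 3 h, then to Biotin-Ahx-Ub-VS at 0.5 µM final for 1 h, before NeutrAvidin enrichment of labelled DUBs, LysC and trypsin digestion, and diaPASEF LC-MS/MS.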

USP22 = target: T2, USP22 (UniProt Q9UPT9)
T2 sequence (whole entry): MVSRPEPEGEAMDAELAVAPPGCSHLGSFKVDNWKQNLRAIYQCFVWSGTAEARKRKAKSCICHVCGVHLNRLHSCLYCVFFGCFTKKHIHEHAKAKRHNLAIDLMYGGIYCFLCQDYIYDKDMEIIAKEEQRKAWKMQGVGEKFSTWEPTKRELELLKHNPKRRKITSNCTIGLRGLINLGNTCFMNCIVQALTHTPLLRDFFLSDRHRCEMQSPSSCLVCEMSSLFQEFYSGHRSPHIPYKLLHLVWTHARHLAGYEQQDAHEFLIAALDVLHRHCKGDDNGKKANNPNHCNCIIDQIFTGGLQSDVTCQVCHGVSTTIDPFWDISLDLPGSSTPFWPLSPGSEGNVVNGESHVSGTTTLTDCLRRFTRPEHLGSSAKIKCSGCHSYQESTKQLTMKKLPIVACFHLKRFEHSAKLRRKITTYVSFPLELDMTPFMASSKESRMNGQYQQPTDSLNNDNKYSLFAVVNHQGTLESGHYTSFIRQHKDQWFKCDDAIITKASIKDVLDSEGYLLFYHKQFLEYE
Outline: as §1

USP24 = USP24 (UniProt Q9UPU5)
Outline: as §1

USP25 = target: T3, USP25 (UniProt Q9UHP3)
T3 sequence (whole entry): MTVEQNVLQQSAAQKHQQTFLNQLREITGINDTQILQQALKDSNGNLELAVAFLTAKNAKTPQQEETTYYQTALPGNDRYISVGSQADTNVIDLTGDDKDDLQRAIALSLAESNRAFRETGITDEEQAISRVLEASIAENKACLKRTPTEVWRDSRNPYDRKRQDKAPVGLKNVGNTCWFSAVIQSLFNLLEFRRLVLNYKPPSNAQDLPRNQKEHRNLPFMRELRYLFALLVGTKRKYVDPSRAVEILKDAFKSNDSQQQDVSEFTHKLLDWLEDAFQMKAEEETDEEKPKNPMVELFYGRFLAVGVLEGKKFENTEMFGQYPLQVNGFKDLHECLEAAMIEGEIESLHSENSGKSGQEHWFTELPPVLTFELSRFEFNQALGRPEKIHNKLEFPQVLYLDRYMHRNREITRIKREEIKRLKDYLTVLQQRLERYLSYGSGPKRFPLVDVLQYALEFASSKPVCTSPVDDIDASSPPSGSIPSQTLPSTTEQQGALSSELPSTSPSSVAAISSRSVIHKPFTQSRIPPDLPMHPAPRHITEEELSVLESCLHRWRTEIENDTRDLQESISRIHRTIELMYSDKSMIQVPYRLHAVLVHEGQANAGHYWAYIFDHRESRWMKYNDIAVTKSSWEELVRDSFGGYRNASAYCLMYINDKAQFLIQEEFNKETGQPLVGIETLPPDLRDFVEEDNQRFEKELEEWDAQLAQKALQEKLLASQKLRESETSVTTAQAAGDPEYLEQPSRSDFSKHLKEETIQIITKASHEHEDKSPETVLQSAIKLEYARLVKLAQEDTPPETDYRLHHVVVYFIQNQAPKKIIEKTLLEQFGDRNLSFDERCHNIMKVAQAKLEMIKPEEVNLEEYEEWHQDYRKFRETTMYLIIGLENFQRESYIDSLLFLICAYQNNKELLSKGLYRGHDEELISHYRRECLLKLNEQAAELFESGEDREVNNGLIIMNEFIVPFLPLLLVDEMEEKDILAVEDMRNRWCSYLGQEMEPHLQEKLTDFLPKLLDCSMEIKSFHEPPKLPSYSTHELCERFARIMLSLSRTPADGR
Outline: as §1

USP28 = target: T4, USP28 (UniProt Q96RU2)
T4 sequence (whole entry): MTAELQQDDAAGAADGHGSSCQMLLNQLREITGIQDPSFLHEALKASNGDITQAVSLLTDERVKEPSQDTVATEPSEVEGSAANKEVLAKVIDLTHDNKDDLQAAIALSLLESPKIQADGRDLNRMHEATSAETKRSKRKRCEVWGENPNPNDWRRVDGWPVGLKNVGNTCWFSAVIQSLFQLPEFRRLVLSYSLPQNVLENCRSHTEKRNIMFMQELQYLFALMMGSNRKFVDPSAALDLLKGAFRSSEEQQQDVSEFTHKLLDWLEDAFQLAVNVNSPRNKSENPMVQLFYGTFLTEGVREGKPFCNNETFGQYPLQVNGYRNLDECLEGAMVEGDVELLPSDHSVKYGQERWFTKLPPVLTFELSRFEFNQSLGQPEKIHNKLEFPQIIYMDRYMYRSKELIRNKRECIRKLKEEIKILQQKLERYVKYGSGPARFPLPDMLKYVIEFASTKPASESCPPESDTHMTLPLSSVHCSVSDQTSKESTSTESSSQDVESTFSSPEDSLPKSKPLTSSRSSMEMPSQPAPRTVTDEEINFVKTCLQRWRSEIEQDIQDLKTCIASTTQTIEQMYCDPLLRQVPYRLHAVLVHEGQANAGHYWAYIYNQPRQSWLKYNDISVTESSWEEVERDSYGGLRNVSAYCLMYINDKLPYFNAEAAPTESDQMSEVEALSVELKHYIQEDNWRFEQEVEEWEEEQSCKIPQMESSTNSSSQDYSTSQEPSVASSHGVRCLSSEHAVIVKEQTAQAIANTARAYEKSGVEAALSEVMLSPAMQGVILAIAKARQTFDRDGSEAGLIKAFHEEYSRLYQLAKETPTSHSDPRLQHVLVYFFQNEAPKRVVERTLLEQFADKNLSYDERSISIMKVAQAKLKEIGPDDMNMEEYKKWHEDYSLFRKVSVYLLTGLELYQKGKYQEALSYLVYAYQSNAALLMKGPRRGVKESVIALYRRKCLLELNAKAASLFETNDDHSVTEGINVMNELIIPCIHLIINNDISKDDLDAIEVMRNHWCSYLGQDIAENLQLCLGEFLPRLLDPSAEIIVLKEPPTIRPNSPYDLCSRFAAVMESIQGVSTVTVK
Outline: as §1

Measured: log2 ratio of Biotin-Ahx-Ub-VS probe labelling

Chain of USP24 (Q9UPU5 whole entry): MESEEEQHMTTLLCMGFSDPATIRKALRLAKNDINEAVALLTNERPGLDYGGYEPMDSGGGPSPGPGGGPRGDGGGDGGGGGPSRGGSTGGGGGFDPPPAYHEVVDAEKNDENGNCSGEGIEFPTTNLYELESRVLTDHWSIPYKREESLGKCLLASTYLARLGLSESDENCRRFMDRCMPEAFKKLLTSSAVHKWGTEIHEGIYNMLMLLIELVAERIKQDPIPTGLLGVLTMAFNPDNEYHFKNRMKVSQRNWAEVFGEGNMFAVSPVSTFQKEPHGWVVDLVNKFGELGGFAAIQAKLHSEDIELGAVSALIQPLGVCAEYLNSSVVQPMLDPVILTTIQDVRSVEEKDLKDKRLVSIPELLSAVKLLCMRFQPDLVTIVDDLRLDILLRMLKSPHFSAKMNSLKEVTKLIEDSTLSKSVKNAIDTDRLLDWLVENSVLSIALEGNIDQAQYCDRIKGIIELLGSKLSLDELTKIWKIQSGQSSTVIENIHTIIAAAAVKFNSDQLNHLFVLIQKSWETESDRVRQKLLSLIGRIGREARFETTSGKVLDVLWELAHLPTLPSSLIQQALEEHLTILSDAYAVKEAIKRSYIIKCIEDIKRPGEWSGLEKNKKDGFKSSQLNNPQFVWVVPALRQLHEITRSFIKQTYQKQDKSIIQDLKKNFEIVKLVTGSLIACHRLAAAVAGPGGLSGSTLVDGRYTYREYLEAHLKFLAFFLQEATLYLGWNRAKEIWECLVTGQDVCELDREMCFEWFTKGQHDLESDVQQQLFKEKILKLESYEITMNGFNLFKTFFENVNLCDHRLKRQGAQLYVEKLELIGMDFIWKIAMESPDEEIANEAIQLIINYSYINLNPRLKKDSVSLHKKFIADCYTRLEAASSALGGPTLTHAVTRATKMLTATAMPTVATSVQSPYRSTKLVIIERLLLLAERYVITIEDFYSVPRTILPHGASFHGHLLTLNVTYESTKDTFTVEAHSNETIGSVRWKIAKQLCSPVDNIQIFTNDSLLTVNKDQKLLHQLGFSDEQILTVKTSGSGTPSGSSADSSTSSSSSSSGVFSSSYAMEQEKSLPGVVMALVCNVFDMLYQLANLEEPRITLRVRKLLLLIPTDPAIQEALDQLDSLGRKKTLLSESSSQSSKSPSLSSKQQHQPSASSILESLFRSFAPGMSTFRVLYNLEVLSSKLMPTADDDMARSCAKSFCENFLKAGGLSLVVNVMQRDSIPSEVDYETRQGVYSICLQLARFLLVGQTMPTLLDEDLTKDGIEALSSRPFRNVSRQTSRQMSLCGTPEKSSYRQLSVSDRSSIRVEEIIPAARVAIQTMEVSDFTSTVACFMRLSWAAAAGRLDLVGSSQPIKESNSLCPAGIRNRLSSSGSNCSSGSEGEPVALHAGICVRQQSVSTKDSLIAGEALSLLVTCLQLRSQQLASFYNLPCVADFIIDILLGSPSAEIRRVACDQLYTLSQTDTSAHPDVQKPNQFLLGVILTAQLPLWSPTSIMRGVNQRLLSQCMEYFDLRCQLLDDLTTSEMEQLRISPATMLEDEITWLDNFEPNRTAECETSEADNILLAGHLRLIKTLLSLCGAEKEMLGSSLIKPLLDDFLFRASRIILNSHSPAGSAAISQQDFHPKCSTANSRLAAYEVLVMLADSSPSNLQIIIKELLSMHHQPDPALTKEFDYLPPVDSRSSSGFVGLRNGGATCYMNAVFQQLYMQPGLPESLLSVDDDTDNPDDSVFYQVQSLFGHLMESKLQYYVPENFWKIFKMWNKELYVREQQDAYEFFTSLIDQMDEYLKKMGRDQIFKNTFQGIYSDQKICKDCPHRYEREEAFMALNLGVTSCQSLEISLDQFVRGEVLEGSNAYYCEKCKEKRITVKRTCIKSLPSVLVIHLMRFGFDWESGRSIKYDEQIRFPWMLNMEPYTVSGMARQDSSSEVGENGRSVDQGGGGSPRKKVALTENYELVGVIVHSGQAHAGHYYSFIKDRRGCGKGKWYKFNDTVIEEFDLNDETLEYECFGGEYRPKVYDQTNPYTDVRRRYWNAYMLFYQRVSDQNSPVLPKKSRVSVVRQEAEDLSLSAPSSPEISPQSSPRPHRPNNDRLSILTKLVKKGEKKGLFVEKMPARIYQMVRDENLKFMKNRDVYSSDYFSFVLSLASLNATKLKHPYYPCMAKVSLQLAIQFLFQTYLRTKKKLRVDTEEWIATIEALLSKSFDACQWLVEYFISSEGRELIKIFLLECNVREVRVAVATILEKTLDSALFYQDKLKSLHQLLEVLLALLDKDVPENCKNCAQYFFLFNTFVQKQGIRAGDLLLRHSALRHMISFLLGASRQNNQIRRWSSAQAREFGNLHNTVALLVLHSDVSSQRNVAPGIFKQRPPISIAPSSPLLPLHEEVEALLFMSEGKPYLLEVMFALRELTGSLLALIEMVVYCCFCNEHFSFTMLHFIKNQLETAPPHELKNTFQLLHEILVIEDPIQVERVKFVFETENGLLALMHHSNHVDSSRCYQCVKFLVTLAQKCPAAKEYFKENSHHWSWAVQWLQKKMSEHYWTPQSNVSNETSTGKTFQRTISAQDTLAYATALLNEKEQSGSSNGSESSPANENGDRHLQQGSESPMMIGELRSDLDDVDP

O=C(CCl)NCCC1=CCCCC1
inactive: USP19 -0.00951 | USP22 -0.0359 | USP24 -0.0898 | USP25 -0.223 | USP28 -0.444
